A word on the viability: it is a read-out of living cells in per cent, often relative to untreated cells.

This note sets out measurements from PubChem BioAssay.

Experiment [1] can be described thus: hESC survival regulators, cell-based (AID 493140; call rule not given here;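 also: cells exposed to compounds for four days before counting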). As to conditions: human embryonic stem cell survival screen; stronger effect = higher value.
Experiment [2] can be described thus: liver-stage malaria parasite growth inhibition, primary screen, cell-based, HepG2, luciferase luminescence, HepG2 viability (AID 624349).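 Also: 100% = mean of DMSO negative control wells on the same plate.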 As to conditions: P. berghei liver stage in HepG2, luciferase luminescence, concentration not given here; parasite load remaining: stronger effect = lower value; viability: measured here: HepG2 viability without parasites.
A short description of experiment [3]: stimulators of nuclear beta-catenin in C2C12, primary screen, imaging, WNT3A-conditioned medium, mouse C2C12, NPC library (AID 1117326; in the data active = nuclear beta-catenin stimulation mostly above about 4.2%, no sharp cut-off; inactive = mostly below about 10%). The following applies: stronger effect = higher value.
A short description of experiment [4]: stimulators of insulin release from INS-1E, primary screen, cell-based, 5 mM glucose, NPC library (AID 1117329;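 active = compound raises insulin release from rat beta cells at 5 mM glucose, no numeric limit stated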). As to conditions: rat INS-1E insulin secretion, at 10 µM, stronger effect = higher value.
Experiment [5] can be described thus: growth inhibition of GSK3B-pretreated HCT116 cells – cell-based, CellTiter-Glo, 0.2 to 20 µM (AID 1117336;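 active = compounds lowering colon cancer cell viability after pretreatment blocking the GSK3B kinase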). As to conditions: HCT116 viability after GSK3B inhibitor, at 20 µM, stronger effect = higher value. In general terms: In ATP-based viability assays light output follows the ATP content of the culture.
Experiment [6] is described as follows: inhibition of endothelial tube formation, primary screen, imaging, VEGF stimulated, CD31 staining, tube area, NPC library (AID 1117340;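 active = compound that reduces growth-factor-driven endothelial tube area in a mixed cell culture, no cutoff stated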). As to conditions: VEGF-stimulated ADSC/ECFC co-culture, at 10 µM, stronger effect = higher value.
Experiment [7] can be described thus: glucagon-like peptide 1 release enhancers, primary assay, NCI-H716 cell line, NPC library (AID 1117341;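 active = compound raises GLP1 secretion from the human gut endocrine cells, with no numeric limit stated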). The following applies: NCI-H716 cells, at 10 µM, stronger effect = higher value.
A short description of experiment [8]: HCT116 colon cancer cell growth inhibition, primary screen, CellTiter-Glo luminescence, NPC library (AID 1117342;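 active = compounds that lower survival of HCT116 colon cancer cells in the luminescence readout, no numeric limit stated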). The following applies: at 20 µM (top of the series).
Experiment [9] can be described thus: CellTiter-Glo luminescent readout of SW480 viability loss, NPC library primary (AID 1117343;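 active = compounds that lower viability of the colon cancer cells in the luminescence readout, with no numeric limit stated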). The following applies: CellTiter-Glo luminescence; at 20 µM (top of the series) unless noted.
A short description of experiment [10]: decreased DLD-1 cellular survival, CellTiter-Glo luminescent readout, NPC compound collection, primary HTS (AID 1117346;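 active = compounds that lower survival of DLD-1 colon cancer cells in the luminescence readout, no cutoff given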). As to conditions: DLD-1 viability, CellTiter-Glo luminescence; at 20 µM (top of the series).
The nature of experiment [11]: sensitizers of A549 cells to miR-34 induction, primary screen, imaging, A549 dox-inducible miR-34, nuclei and caspase counts (AID 1347080;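 active = compounds whose cell count with miR-34 switched on is under 0.7 times the count with it off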). The following applies: A549 miR-34 inducible, Hoechst nuclei count, 48 h.
Experiment [12] can be described thus: survival rescue of mitochondrial mutant cells in low glucose, primary screen, MELAS cybrids, Rieske KO mouse fibroblasts, CellTiter-Glo (AID 1508586;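 active = mean z-score across replicates of 1.96 or higher in either the MELAS or the Rieske mutant cell line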;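 also: z relative to plate mean and SD of compound and empty wells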).
Experiment [13] has as its target ATP-dependent translocase ABCB1 (Homo sapiens) (UniProt P08183). Put plainly: MDR1 (ABCB1) efflux transporter inhibition, cell-based (AID 377; in the data active = fluorescence slope change above about 50%). The following applies: MDR1-expressing cells, fluorescent substrate accumulation slope; stronger effect = higher value; concentration not given here.
Experiment [14] addresses NAD(+) hydrolase SARM1 (Homo sapiens) (UniProt Q6SZW1). Put plainly: SARM1 TIR NADase inhibitors, cell lysate, NAD-Glo luminescence (AID 1508614;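 active = compound whose remaining NAD level is above about 45 nM, limit read from the data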;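 also: higher remaining NAD means stronger inhibition of SARM1 NADase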). As to conditions: SAM-TIR HEK293T lysate NADase, at 1 µM, stronger effect = higher value.
The mark [15] stands for this setting: stronger effect = lower value, cell number ratio, induced over uninduced.
The mark [16] stands for this setting: measured here: relative caspase fold change +Dox/-Dox.
Where [17] appears, read: measured here: total cells with miR-34 induction, stronger effect = lower value.
The mark [18] stands for this setting: measured here: total cells without miR-34 induction.
Setting [19] is: MELAS cybrid survival, CellTiter-Glo 48 h, stronger effect = higher value.
Where [20] appears, read: Rieske KO mouse fibroblast survival, CellTiter-Glo 72 h.

Values joined by “and” are separate entries in the source; they are usually repeats but may differ in a detail not shown here. Equal entries are not always repeated. Results filed as inconclusive are left out. Active and inactive are the calls of the source. Rule as the data show it, unless noted: active = parasite load remaining mostly below about 12% (no sharp cut-off); inactive = mostly above about 10%.

ATP-dependent translocase ABCB1 (Homo sapiens), sequence (P08183 whole entry, looked up): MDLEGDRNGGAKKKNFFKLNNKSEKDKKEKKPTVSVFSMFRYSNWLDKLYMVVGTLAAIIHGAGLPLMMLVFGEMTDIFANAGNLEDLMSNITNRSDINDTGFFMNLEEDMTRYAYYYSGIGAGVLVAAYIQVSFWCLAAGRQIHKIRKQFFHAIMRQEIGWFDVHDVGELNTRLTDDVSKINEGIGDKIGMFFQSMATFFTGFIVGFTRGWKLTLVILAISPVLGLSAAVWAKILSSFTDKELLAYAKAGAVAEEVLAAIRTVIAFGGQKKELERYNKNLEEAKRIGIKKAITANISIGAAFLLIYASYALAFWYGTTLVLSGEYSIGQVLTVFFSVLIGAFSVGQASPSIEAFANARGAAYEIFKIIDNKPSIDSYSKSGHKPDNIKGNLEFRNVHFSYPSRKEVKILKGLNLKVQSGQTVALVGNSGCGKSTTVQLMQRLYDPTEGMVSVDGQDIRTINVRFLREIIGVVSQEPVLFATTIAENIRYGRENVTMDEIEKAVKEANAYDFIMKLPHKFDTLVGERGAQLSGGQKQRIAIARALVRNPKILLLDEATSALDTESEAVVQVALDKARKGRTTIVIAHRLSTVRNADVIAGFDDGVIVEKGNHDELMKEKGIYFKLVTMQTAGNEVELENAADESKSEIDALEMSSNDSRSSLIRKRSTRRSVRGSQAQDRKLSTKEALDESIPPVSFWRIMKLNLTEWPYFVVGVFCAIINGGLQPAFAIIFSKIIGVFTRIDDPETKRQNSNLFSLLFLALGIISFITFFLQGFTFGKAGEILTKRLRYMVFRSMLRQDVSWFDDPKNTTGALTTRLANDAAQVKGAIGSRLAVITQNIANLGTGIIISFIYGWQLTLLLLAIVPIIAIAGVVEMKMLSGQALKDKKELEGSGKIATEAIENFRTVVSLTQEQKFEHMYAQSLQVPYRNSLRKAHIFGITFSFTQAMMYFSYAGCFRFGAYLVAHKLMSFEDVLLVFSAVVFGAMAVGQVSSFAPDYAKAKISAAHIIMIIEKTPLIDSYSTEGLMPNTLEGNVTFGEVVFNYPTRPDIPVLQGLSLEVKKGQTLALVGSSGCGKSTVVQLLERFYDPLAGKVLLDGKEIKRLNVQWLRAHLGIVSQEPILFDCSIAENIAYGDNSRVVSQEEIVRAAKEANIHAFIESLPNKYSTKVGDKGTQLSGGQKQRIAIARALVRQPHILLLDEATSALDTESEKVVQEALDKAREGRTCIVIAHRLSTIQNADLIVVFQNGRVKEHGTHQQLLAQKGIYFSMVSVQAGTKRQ
NAD(+) hydrolase SARM1 (Homo sapiens), sequence (Q6SZW1 whole entry, looked up): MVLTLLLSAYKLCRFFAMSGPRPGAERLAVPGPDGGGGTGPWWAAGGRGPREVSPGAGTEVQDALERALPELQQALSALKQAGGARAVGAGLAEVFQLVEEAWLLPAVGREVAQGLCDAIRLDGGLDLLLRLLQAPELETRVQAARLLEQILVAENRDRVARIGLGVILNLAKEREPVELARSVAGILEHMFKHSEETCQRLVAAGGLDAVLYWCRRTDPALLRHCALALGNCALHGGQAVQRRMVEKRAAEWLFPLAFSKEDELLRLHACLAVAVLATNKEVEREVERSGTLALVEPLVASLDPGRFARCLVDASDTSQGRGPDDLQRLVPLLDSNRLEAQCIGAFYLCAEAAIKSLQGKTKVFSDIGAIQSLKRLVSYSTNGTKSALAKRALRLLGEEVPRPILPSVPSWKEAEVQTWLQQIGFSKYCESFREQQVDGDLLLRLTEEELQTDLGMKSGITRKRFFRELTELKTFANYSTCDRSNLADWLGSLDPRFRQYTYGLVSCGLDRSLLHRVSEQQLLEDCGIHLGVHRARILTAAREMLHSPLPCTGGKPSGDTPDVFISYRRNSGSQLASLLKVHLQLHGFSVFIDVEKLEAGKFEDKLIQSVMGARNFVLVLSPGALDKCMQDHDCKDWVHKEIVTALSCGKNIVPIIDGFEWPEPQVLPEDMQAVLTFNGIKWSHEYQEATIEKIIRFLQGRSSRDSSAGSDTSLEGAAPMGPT

For the molecule `NS(=O)(=O)c1cc2c(cc1Cl)NC(CC1CCCC1)NS2(=O)=O` (configuration not stated), in experiment [1], the survival was 5.92 (inactive). Moreover, the parasite load remaining in experiment [2] was 80.8% (inactive). For the same molecule, in experiment [2], the viability was 73%. Also, the nuclear beta-catenin stimulation is -0.9% (inactive) in experiment [3] (at 10 µM) and -1.5% in experiment [3] (stimulation, at 2 µM). Also, in experiment [4], the insulin secretion stimulation is 4.2% (inactive). The viability decrease in experiment [5] was 1% (inactive). For the same molecule, the tube area decrease in experiment [6] is 35.3% (inactive). Also, the GLP1 secretion stimulation in experiment [7] is 3.4% (inactive). Besides, the inhibition of viability in experiment [8] is 1.1% (inactive). The viability decrease (inhibition) was -15.3% (inactive) in experiment [9] and -0.6% (inactive) in experiment [10]. For the same molecule, the fold change in experiment [11] (setting [15]) was 0.993 (inactive); in experiment [11] (setting [16]), 0.594. In addition, the cell count in experiment [11] (setting [17]) is 9530; in experiment [11] (setting [18]), 9590. The z-score in [12] (setting [19]) is 0.486 (inactive); in experiment [12] (setting [20]), -0.891.
For `CN(C)CCn1nnnc1SCC1=C(C(=O)O)N2C(=O)[C@@H](NC(=O)Cc3csc(N)n3)[C@H]2SC1`, in experiment [1], the survival was 7.25 (inactive). For the same molecule, the parasite load remaining in experiment [2] is 47.4% (inactive) and 69.6% (inactive). Also, in [2], the viability was 114% and 74.2%. In addition, the nuclear beta-catenin stimulation in experiment [3] (at 10 µM) is -1.2% (inactive); in experiment [3] (stimulation, at 2 µM), 1.1%. In addition, in experiment [4], the insulin secretion stimulation was 2.8% (inactive). For the same molecule, the viability decrease in experiment [5] was 4.6% (inactive). Further, the tube area decrease in experiment [6] was -30.8% (inactive). Moreover, the GLP1 secretion stimulation in [7] was -3% (inactive). In addition, the inhibition of viability in [8] was -8.3% (inactive). Also, the results for the viability decrease (inhibition) in experiment [9] and in experiment [10] were 4.5% (inactive) and -6.8% (inactive), respectively. Further, the figures for the fold change in [11] (setting [15]) and in [11] (setting [16]) were 0.874 (inactive) and 1.13, respectively. Further, the results for the cell count in experiment [11] (setting [17]) and in experiment [11] (setting [18]) were 8320 and 9520, respectively. The results for the z-score in experiment [12] (setting [19]) and in experiment [12] (setting [20]) were -0.0188 (inactive) and -0.0723, respectively.
For `CN1CCCN(C(c2ccccc2)c2ccc(Cl)cc2)CC1` (configuration not stated), the fluorescence slope change in experiment [13] was 122% (active). Further, in experiment [1], the survival is 4.08 (inactive). In experiment [2], the parasite load remaining is 48.8% (inactive) and 98.3% (inactive). Further, in [2], the viability was 42.5% and 88%. The nuclear beta-catenin stimulation in [3] (at 10 µM) is 3.7% (inactive); in experiment [3] (stimulation, at 2 µM) it was 1.3%. Besides, the insulin secretion stimulation in [4] was 2.9% (active). For the same molecule, the viability decrease in [5] is 96% (active). In addition, the tube area decrease in [6] was 38.7% (inactive). In addition, the GLP1 secretion stimulation in experiment [7] was 13.9% (inactive). In addition, the inhibition of viability in experiment [8] is 96.5% (active). In addition, the viability decrease (inhibition) in experiment [9] was 122% (active); in experiment [10], 71% (active). Besides, the figures for the fold change in experiment [11] (setting [15]) and in [11] (setting [16]) were 0.886 (inactive) and 1.48, respectively. Besides, the figures for the cell count in experiment [11] (setting [17]) and in experiment [11] (setting [18]) were 7610 and 8580, respectively. Also, the z-score in [12] (setting [19]) was -0.68 (inactive); in experiment [12] (setting [20]), 0.377.
For `FCOC(C(F)(F)F)C(F)(F)F`, the nuclear beta-catenin stimulation was -1.9% (inactive) in experiment [3] (at 10 µM) and -0.4% in experiment [3] (stimulation, at 2 µM). Also, the insulin secretion stimulation in [4] is 5.1% (inactive). Also, in [5], the viability decrease is -4.6% (inactive). For the same molecule, the tube area decrease in [6] is 8.2% (inactive). In experiment [7], the GLP1 secretion stimulation is -1.9% (inactive). In addition, the inhibition of viability in experiment [8] was -0.4% (inactive). Moreover, the viability decrease (inhibition) in experiment [9] was -3.5% (inactive); in experiment [10], 7.5% (inactive). Moreover, the fold change in experiment [11] (setting [15]) is 0.911 (inactive); in experiment [11] (setting [16]), 1.07. Moreover, the cell count came to 8640 in [11] (setting [17]) and 9480 in experiment [11] (setting [18]). Also, the remaining NAD in experiment [14] is 10 nM (inactive).
Consider `C/C(=C(\CCOP(=O)(O)O)SC(=O)c1ccccc1)N(C=O)Cc1cnc(C)nc1N`, for which, in experiment [1], the survival is 11 (inactive). The parasite load remaining in experiment [2] is 106% (inactive). Besides, the viability in experiment [2] was determined as 102%. Moreover, the nuclear beta-catenin stimulation in [3] (at 10 µM) is -2.6% (inactive); in experiment [3] (stimulation, at 2 µM), -0.9%. For the same molecule, the insulin secretion stimulation in experiment [4] is 1.6% (inactive). Besides, in experiment [5], the viability decrease was -1.5% (inactive). Moreover, in experiment [6], the tube area decrease was -4.8% (inactive). Further, the GLP1 secretion stimulation in [7] was -2.7% (inactive). In addition, the inhibition of viability in [8] was 4.6% (inactive). Moreover, the viability decrease (inhibition) in [9] is -2.1% (inactive); in experiment [10], -1% (inactive). Further, the fold change in experiment [11] (setting [15]) was 0.873 (inactive); in experiment [11] (setting [16]), 1.12. Further, the cell count in [11] (setting [17]) came out at 8510; in experiment [11] (setting [18]), 9750. The z-score in experiment [12] (setting [19]) is 0.178 (inactive); in experiment [12] (setting [20]) it was 0.46.
